Experimental data reported in PubChem BioAssay AID1159580 (chemical genetic matrix, 2015).
Screen size: about 5,500 compounds; about 2,000 (36%) were called active. Roughly 18% stayed inconclusive and do not appear here. Cut-off read from the data, not from the text of the source: active = normalized growth mostly below about 0.91 (no sharp cut-off); inconclusive = no clear call, values can overlap the other calls; inactive = mostly above about 0.92. Some of the results follow.

Experiment: chemical genetic growth profiling, strain panel (AID 1159580);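 note: tested at 20 µM; growth read once vehicle control cultures reached saturation at 30 °C; 1 = growth at the plate median or of vehicle wells; lower values mean less growth of the strain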
Conditions: growth OD
[1] = S. cerevisiae deletion strains, locus YAL013W, strain DEP1, hits give low values
[2] = S. cerevisiae deletion strains, locus YBR229C, strain ROT2, hits give low values
[3] = S. cerevisiae deletion strains, locus YDL101C, strain DUN1, hits give low values
[4] = S. cerevisiae deletion strains, locus YDR150W, strain NUM1, hits give low values
[5] = S. cerevisiae deletion strains, locus YEL061C, strain CIN8, hits give low values
[6] = S. cerevisiae deletion strains, locus YGR078C, strain PAC10, hits give low values
[7] = S. cerevisiae deletion strains, locus YHR030C, strain SLT2, hits give low values
[8] = S. cerevisiae deletion strains, locus YHR087W, strain rtc3, hits give low values
[9] = S. cerevisiae deletion strains, locus YJR043C, strain POL32, hits give low values
[10] = S. cerevisiae deletion strains, locus YJR075W, strain HOC1, hits give low values
[11] = S. cerevisiae deletion strains, locus YLR039C, strain RIC1, hits give low values
[12] = S. cerevisiae deletion strains, locus YLR058C, strain SHM2 (second series), hits give low values
[13] = S. cerevisiae deletion strains, locus YLR085C, strain ARP6, hits give low values
[14] = S. cerevisiae deletion strains, locus YLR262C, strain YPT6, hits give low values
[15] = S. cerevisiae deletion strains, locus YML094W, strain GIM5, hits give low values
[16] = S. cerevisiae deletion strains, locus YMR219W, strain ESC1, hits give low values
[17] = S. cerevisiae deletion strains, locus YMR263W, strain SAP30, hits give low values
[18] = S. cerevisiae deletion strains, locus YMR307W, strain GAS1, hits give low values
[19] = S. cerevisiae deletion strains, locus YNL128W, strain TEP1, hits give low values
[20] = S. cerevisiae deletion strains, locus YNL153C, strain GIM3, hits give low values
[21] = S. cerevisiae deletion strains, locus YNL298W, strain CLA4 (second series), hits give low values
[22] = S. cerevisiae deletion strains, locus YNL322C, strain KRE1, hits give low values
[23] = S. cerevisiae deletion strains, locus YNR030W, strain Alg12, hits give low values
[24] = S. cerevisiae deletion strains, locus YPL055C, strain LGE1, hits give low values
[25] = S. cerevisiae deletion strains, locus YPL241C, strain CIN2, hits give low values
[26] = S. cerevisiae deletion strains, locus YPR135W, strain CTF4, hits give low values
[27] = S. cerevisiae deletion strains, locus YKL190W, strain CNB1, hits give low values
[28] = S. cerevisiae deletion strains, locus YOL006C, strain TOP1, hits give low values
[29] = S. cerevisiae strains, strain wild type, hits give low values

Measured: normalized growth

COc1cc(/C=C2/SC(=S)NC2=O)cc(OC)c1OC
active: [1] 0.915 | [2] 0.894 | [3] 0.865 | [6] 0.877 | [10] 0.822 | [11] 0.725 | [12] 0.919 | [14] 0.73 | [16] 0.926 | [17] 0.901 | [20] 0.92 | [22] 0.926
inactive: [4] 0.897 | [5] 0.977 | [7] 0.87 | [8] 0.911 | [9] 0.948 | [13] 0.845 | [15] 0.969 | [18] 0.887 | [19] 0.977 | [21] 0.912 | [23] 0.922 | [24] 0.881 | [25] 0.885 | [26] 0.809

COc1cc(/C=C/C=O)cc(OC)c1OC
inactive: [1] 1.03 | S. cerevisiae deletion strains, locus YBR021W, strain FUR4, hits give low values 1.01 | [2] 1.01 | S. cerevisiae deletion strains, locus YCL029C, strain bik1, hits give low values 1.03 | S. cerevisiae deletion strains, locus YDL035C, strain GPR1, hits give low values 1.04 | S. cerevisiae deletion strains, locus YDL074C, strain BRE1, hits give low values 1.07 | [3] 1.02 | S. cerevisiae deletion strains, locus YDL185W, strain tfp1, hits give low values 1 | S. cerevisiae deletion strains, locus YDL192W, strain arf1, hits give low values 1.02 | S. cerevisiae deletion strains, locus YDR101C, strain arx1, hits give low values 1.02 | S. cerevisiae deletion strains, locus YDR162C, strain NBP2, hits give low values 1.07 | S. cerevisiae deletion strains, locus YDR318W, strain mcm21, hits give low values 1.03 | S. cerevisiae deletion strains, locus YDR388W, hits give low values 1.01 | S. cerevisiae deletion strains, locus YDR502C, strain sam2, hits give low values 1.02 | S. cerevisiae deletion strains, locus YER110C, hits give low values 1 | S. cerevisiae deletion strains, locus YER155C, strain BEM2, hits give low values 1.02 | S. cerevisiae deletion strains, locus YER167W, strain BCK2, hits give low values 1.02 | S. cerevisiae deletion strains, locus YGL078C, strain dbp3, hits give low values 1.01 | S. cerevisiae deletion strains, locus YGL086W, strain mad1, hits give low values 1.02 | S. cerevisiae deletion strains, locus YGL248W, strain PDE1, hits give low values 1.04 | [6] 1.04 | S. cerevisiae deletion strains, locus YGR135W, strain pre9, hits give low values 0.998 | S. cerevisiae deletion strains, locus YGR252W, strain gcn5, hits give low values 1.03 | S. cerevisiae deletion strains, locus YHR079C, strain IRE1 (second series), hits give low values 1 | S. cerevisiae deletion strains, locus YHR094C, strain hxt1, hits give low values 0.995 | S. cerevisiae deletion strains, locus YHR129C, strain ARP1, hits give low values 1.02 | S. cerevisiae deletion strains, locus YHR200W, strain rpn10, hits give low values 1.01 | S. cerevisiae deletion strains, locus YIL066C, strain RNR3, hits give low values 1.02 | S. cerevisiae deletion strains, locus YIL073C, strain SPO22, hits give low values 1.06 | S. cerevisiae deletion strains, locus YIL125W, strain kgd1, hits give low values 1 | S. cerevisiae deletion strains, locus YIR030C, strain dcg1, hits give low values 1.01 | S. cerevisiae deletion strains, locus YJL095W, strain BCK1, hits give low values 1.06 | S. cerevisiae deletion strains, locus YJL134W, strain LCB3, hits give low values 1.01 | S. cerevisiae deletion strains, locus YJL168C, strain set2, hits give low values 0.997 | S. cerevisiae deletion strains, locus YJL187C, strain SWE1 (second series), hits give low values 1.04 | [9] 1.06 | S. cerevisiae deletion strains, locus YKL009W, strain mrt4, hits give low values 1.01 | S. cerevisiae deletion strains, locus YKL068W, hits give low values 0.994 | S. cerevisiae deletion strains, locus YKL085W, strain MDH1 (second series), hits give low values 1.01 | S. cerevisiae deletion strains, locus YKL085W, strain MDH1, hits give low values 1.01 | [27] 1.01 | S. cerevisiae deletion strains, locus YKR001C, strain vps1, hits give low values 1.07 | [11] 1.14 | S. cerevisiae deletion strains, locus YLR058C, strain SHM2, hits give low values 1.03 | S. cerevisiae deletion strains, locus YLR102C, strain apc9, hits give low values 0.999 | [14] 1.13 | S. cerevisiae deletion strains, locus YLR268W, strain sec22, hits give low values 1.03 | S. cerevisiae deletion strains, locus YLR342W, strain FKS1 (second series), hits give low values 1.09 | S. cerevisiae deletion strains, locus YLR371W, strain rom2, hits give low values 0.991 | S. cerevisiae deletion strains, locus YLR418C, strain cdc73, hits give low values 1.02 | S. cerevisiae deletion strains, locus YML016C, strain PPZ1, hits give low values 1.02 | S. cerevisiae deletion strains, locus YML032C, strain rad52, hits give low values 1.03 | S. cerevisiae deletion strains, locus YML124C, strain tub3, hits give low values 0.996 | S. cerevisiae deletion strains, locus YMR078C, strain ctf18, hits give low values 0.994 | S. cerevisiae deletion strains, locus YMR223W, strain ubp8, hits give low values 1.01 | [17] 1.03 | [18] 1.06 | S. cerevisiae deletion strains, locus YNL067W, strain RPL9B, hits give low values 1.03 | [19] 1.03 | S. cerevisiae deletion strains, locus YNL233W, strain BNI4, hits give low values 1.04 | S. cerevisiae deletion strains, locus YNL250W, strain rad50, hits give low values 1 | S. cerevisiae deletion strains, locus YNL271C, strain bni1, hits give low values 1 | S. cerevisiae deletion strains, locus YNL298W, strain CLA4, hits give low values 0.995 | S. cerevisiae deletion strains, locus YNL307C, strain MCK1, hits give low values 1 | S. cerevisiae deletion strains, locus YNR052C, strain pop2, hits give low values 1 | [28] 1.22 | S. cerevisiae deletion strains, locus YOL012C, strain htz1 0.967 | S. cerevisiae deletion strains, locus YOL147C, strain pex11, hits give low values 1.01 | S. cerevisiae deletion strains, locus YOR061W, strain CKA2, hits give low values 1.04 | S. cerevisiae deletion strains, locus YOR069W, strain VPS5, hits give low values 1.01 | S. cerevisiae deletion strains, locus YOR136W, strain idh2, hits give low values 1.01 | S. cerevisiae deletion strains, locus YOR144C, strain elg1, hits give low values 0.998 | S. cerevisiae deletion strains, locus YOR184W, strain ser1, hits give low values 1.07 | S. cerevisiae deletion strains, locus YOR316C, strain cot1, hits give low values 0.988 | [24] 1.08 | [25] 1.01 | S. cerevisiae deletion strains, locus YPR119W, strain clb2, hits give low values 0.995 | S. cerevisiae deletion strains, locus YPR141C, strain kar3, hits give low values 1 | S. cerevisiae deletion strains, locus YPR163C, strain tif3, hits give low values 1.02 | S. cerevisiae deletion strains, locus YPR167C, strain met16, hits give low values 1.01 | S. cerevisiae deletion strains, strain wtn01, hits give low values 1.03 | [29] 1.05

COc1cc(/C=C2/N=C(c3ccccc3I)OC2=O)cc(OC)c1OC
inactive: [1] 1 | [2] 1.01 | S. cerevisiae deletion strains, locus YCL061C, strain MRC1, hits give low values 1.01 | [3] 1.03 | [4] 0.888 | [5] 0.984 | [6] 1 | S. cerevisiae deletion strains, locus YGR229C, strain SMI1, hits give low values 0.981 | [7] 0.956 | [8] 1.01 | [9] 1 | [10] 1.01 | [27] 0.995 | [11] 0.964 | [12] 0.996 | [13] 1.01 | [14] 0.947 | [15] 1.02 | [16] 1 | [17] 1 | [18] 0.961 | [20] 1.01 | [21] 1.01 | [22] 0.994 | [23] 0.982 | [28] 0.998 | [24] 1.12 | [25] 0.967 | [26] 0.903 | [29] 0.989
